In PubChem BioAssay (Tox21):
Inconclusive results are not listed. Values without a mark were called inactive. Calls of active or inactive are those of the source. Calls follow the shape of the dose curve; as a rule, active = well fitted inhibition curve with a large enough effect in the signal ratio in the repeat runs (not every such curve was filed as active); inconclusive = weak or mixed curves, or effect the other way; inactive = no such curve, though single readings can be large or run the other way; the % refers to the signal ratio.

These compounds were tested against Peroxisome proliferator-activated receptor delta (Homo sapiens) (UniProt Q03181) (assay: qHTS assay to identify small molecule antagonists of the peroxisome proliferator-activated receptor delta (PPARd) signaling pathway (AID 743215;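 also: cells stimulated with agonist L165041 at 300 nM final during compound exposure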)). Conditions: HEK293H PPARd-UAS-bla, beta-lactamase FRET ratio, antagonist, 17 h; series mostly up to 62 µM.
Sequence of Peroxisome proliferator-activated receptor delta (Homo sapiens) (Q03181 whole entry, looked up): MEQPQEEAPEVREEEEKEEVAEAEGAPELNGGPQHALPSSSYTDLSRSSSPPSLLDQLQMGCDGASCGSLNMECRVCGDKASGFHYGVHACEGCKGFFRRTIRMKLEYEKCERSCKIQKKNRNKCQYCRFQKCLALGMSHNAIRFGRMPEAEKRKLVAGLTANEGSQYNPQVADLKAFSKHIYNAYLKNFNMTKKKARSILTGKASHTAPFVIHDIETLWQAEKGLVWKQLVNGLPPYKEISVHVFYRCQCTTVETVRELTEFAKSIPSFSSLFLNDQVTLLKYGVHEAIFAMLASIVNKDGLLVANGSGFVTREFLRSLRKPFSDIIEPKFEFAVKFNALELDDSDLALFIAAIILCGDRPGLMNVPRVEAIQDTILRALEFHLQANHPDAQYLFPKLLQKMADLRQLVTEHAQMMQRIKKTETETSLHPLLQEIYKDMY
Outline: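 Antagonist-mode beta-lactamase reporter screen: HEK293H cells with UAS-bla under PPARd control, stimulated by 300 nM L165041 (final) alongside test compound for 17 h at 37 C, then FRET fluorescence after 2 h substrate incubation.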
% is scaled to controls: 0 for no effect and ±100 for the full control effect.

Compound	outcome	ratio activity, negative = inhibition
CC(=O)Nc1cccc(N)c1	inactive	
CC(C)(C)N	inactive	
Cc1cc(C)n(CO)n1	inactive	
O=C(O)CCc1nc2ccccc2[nH]1	inactive	
CC(C)(C)NCC(O)COc1ccc(NC(=O)NC2CCCCC2)cc1 (stereo not drawn)	inactive	
CCCCCCCCCCCCCCCCCCCl		-12.3% [at 6.26 µM]
O=C(c1ccc(Cl)cc1)c1ccc(Cl)cc1	inactive	
CCC(C)C1N=C(C)C(C)S1 (stereo not drawn)	inactive	
CC(C)C/C=C(\C=O)c1ccccc1	inactive	
N#Cc1ccc(CC(=O)c2cccc(C(F)(F)F)c2)cc1	inactive	
O=S(=O)(O)c1cc(Cl)c(Cl)cc1Cl	inactive	
CCCc1nc(C)c2c(=O)[nH]c(-c3cc(S(=O)(=O)N4CCN(CC)CC4)ccc3OCC)nn12	inactive	
CS(C)=O	inactive	
CCOc1ccc2c(c1)C(C)CC(C)(C)N2 (stereo not drawn)	inactive	
O=P(c1ccccc1)(c1ccccc1)c1ccccc1	inactive	
CCCC(=O)OCc1ccccc1	inactive	
Cc1ccc(NC=O)c(C)c1	inactive	
CCC1=C(C)CN(C(=O)NCCc2ccc(S(=O)(=O)NC(=O)NC3CCC(C)CC3)cc2)C1=O (stereo not drawn)	inactive	
COc1cc(C)c(Cc2cnc(N)nc2N)cc1OC	inactive	

Compound	outcome	ratio activity, negative = inhibition
CCCCOC(=O)C(C)Oc1ccc(Oc2ccc(C(F)(F)F)cn2)cc1 (stereo not drawn)	inactive	
C=CC(C)(O)CC/C=C(/C)CCC=C(C)C (stereo not drawn)	inactive	
CC(=O)c1cccnc1	inactive	
CCCCCO	inactive	
O=c1[nH]nc(-c2ccc([N+](=O)[O-])o2)o1	inactive	
Clc1cccc(C(c2ccc3nc[nH]c3c2)n2ccnc2)c1 (stereo not drawn)	inactive	
O=C(O)c1ccncc1	inactive	
CC1=C(C)C(=O)C(C(CCCCCC(=O)O)c2ccccc2)=C(C)C1=O (stereo not drawn)	inactive	
O=[N+]([O-])c1ccccc1CCO	inactive	
O=c1[nH][nH]c2ccccc12	inactive	
CCc1c(C)[nH]c2c1C(=O)C(CN1CCOCC1)CC2 (stereo not drawn)	inactive	
Cc1nc(C)c(C)nc1C	inactive	
CCCCCCCCCCCCN1CCOCC1	inactive	
O=Cc1ccc([N+](=O)[O-])cc1	inactive	
C=CCCC	inactive	
C1CCN(CN2CCCCC2)CC1	inactive	
CC(C)=CCC/C(C)=C/C=N/O	inactive	
Cc1ccccc1CCO	inactive	
OCCCO	inactive	
